Here are results for eight sequences from PMC8384837, “Expanding the binding specificity for RNA recognition by a PUF domain”.

What all share (assay): yeast three-hybrid, YBZ-1, SC-Leu-His + 0.5 mM 3-AT, 4 days
What all share (conditions): tags: N-Gal4 AD-HA kept; label: inside an RPR1-promoter hybrid RNA with tandem MS2 sites; ssRNA

For one assay, the target named is T1, PUM1 PUF domain R6-HWR (Homo sapiens, UniProt Q14671 828-1176, N1043H;Y1044W;Q1047R).
T1 sequence: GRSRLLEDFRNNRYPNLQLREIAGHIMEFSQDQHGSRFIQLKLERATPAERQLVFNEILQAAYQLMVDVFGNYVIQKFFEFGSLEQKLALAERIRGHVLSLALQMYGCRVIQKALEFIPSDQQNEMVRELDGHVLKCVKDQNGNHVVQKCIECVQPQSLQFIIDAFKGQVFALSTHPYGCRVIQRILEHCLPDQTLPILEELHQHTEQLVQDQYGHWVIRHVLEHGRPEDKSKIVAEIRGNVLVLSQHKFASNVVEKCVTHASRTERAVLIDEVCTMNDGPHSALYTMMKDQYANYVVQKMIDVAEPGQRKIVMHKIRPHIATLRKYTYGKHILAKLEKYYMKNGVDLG
In a few lines: (§1)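 Sequencing with Illumina followed PCR amplification of the repeat regions from transformants grown four days on SC-Leu (input) or SC-Leu-His + 0.5 mM 3-AT (selection). The transformants were strain YBZ-1 with a LexA–MS2 coat fusion and a HIS3 reporter, carrying Pumilio-1 PUF domain libraries and matching RNA elements. The interaction score is the log change in variant frequency from input to selection, computed in log2 with a pseudocount of 1 for absent variants.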

A further assay deals with T2, PUM1 PUF domain R6-FWI (Homo sapiens, UniProt Q14671 828-1176, N1043F;Y1044W;Q1047I).
T2 sequence: T1 sequence with H216F, R220I
Put shortly:
as §1

Another assay has as its target PUM1 PUF domain R3-RPR (Homo sapiens, UniProt Q14671 828-1176, C935R;R936P;Q939R). In a few lines:
as §1

Another assay addresses PUM1 PUF domain R4-TPQ (Homo sapiens, UniProt Q14671 828-1176, N971T;H972P). Put shortly:
as §1

A further assay has as its target PUM1 PUF domain R4-HNV (Homo sapiens, UniProt Q14671 828-1176, N971H;H972N;Q975V). Put shortly: as §1
In a further assay the target is PUM1 PUF domain R8-KWK (Homo sapiens, UniProt Q14671 828-1176, N1122K;Y1123W;Q1126K). In a few lines: as §1
Another assay concerns the target PUM1 PUF domain R7-KFN (Homo sapiens, UniProt Q14671 828-1176, S1079K;N1080F;E1083N). In a few lines: as §1
The target of the next assay is PUM1 PUF domain R7-QCR (Homo sapiens, UniProt Q14671 828-1176, S1079Q;N1080C;E1083R). Put shortly: as §1
For another assay, the target named is PUM1 PUF domain R4-EHD (Homo sapiens, UniProt Q14671 828-1176, N971E;Q975D). In a few lines: as §1
Another assay deals with PUM1 PUF domain R4-SMS (Homo sapiens, UniProt Q14671 828-1176, N971S;H972M;Q975S). In a few lines: as §1

Changes are numbered by the printed parent chain.

Sequence of PUM1 PUF domain R4-HNV (Q14671 828-1176 N971H/H972N/Q975V): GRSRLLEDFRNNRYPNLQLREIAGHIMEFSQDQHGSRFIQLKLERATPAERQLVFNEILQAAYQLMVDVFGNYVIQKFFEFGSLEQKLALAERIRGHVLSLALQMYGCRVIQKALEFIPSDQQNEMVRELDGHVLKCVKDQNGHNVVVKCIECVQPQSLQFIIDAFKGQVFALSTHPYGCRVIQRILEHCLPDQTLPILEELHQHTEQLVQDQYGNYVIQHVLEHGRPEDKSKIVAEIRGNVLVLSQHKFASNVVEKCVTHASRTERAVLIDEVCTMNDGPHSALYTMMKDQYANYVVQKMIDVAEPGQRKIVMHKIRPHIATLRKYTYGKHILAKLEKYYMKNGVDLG

Regarding “GGCUAGAACUAGUGGAUCCCCCGGCGCCCGGCGGCUCGAGCCCGGGUAAGUGAAAAUAGUCUGCAUGCCGCCGGGCGCCAUGCCUGCAGGUCGACUCUAGAAAACAUG”, the binding signal is 1.35 log2 enrichment (interaction score) with PUM1 PUF domain R6-HWR and 3.65 log2 enrichment (interaction score) in the assay with PUM1 PUF domain R6-FWI.
As to “GGCUAGAACUAGUGGAUCCCCCGGCGCCCGGCGGCUCGAGCCCGGGUAAGUGUAAUUAGUCUGCAUGCCGCCGGGCGCCAUGCCUGCAGGUCGACUCUAGAAAACAUG”, the binding signal with PUM1 PUF domain R3-RPR is 5.3 log2 enrichment (interaction score).
For the sequence “GGCUAGAACUAGUGGAUCCCCCGGCGCCCGGCGGCUCGAGCCCGGGUAAGUGUAGAUAGUCUGCAUGCCGCCGGGCGCCAUGCCUGCAGGUCGACUCUAGAAAACAUG”, the binding signal with PUM1 PUF domain R4-TPQ is 1.66 log2 enrichment (interaction score).
On to “GGCUAGAACUAGUGGAUCCCCCGGCGCCCGGCGGCUCGAGCCCGGGUAAGUGUACAUAGUCUGCAUGCCGCCGGGCGCCAUGCCUGCAGGUCGACUCUAGAAAACAUG”, for which the results for the binding signal in the assay with PUM1 PUF domain R4-HNV and with PUM1 PUF domain R4-TPQ were 2.63 log2 enrichment (interaction score) and 3.39 log2 enrichment (interaction score), respectively.
For “GGCUAGAACUAGUGGAUCCCCCGGCGCCCGGCGGCUCGAGCCCGGGUAAGCGUAAAUAGUCUGCAUGCCGCCGGGCGCCAUGCCUGCAGGUCGACUCUAGAAAACAUG”, the binding signal in the assay with PUM1 PUF domain R8-KWK was 6.96 log2 enrichment (interaction score).
As for “GGCUAGAACUAGUGGAUCCCCCGGCGCCCGGCGGCUCGAGCCCGGGUAAGUCUAAAUAGUCUGCAUGCCGCCGGGCGCCAUGCCUGCAGGUCGACUCUAGAAAACAUG”, the values for the binding signal with PUM1 PUF domain R7-KFN and with PUM1 PUF domain R7-QCR were 3.14 log2 enrichment (interaction score) and 3.59 log2 enrichment (interaction score), respectively.
For the sequence “GGCUAGAACUAGUGGAUCCCCCGGCGCCCGGCGGCUCGAGCCCGGGUAAGUGUAAAUAGUCUGCAUGCCGCCGGGCGCCAUGCCUGCAGGUCGACUCUAGAAAACAUG”, the binding signal was 3.48 log2 enrichment (interaction score) in the assay with PUM1 PUF domain R4-EHD; 2.84 log2 enrichment (interaction score) with PUM1 PUF domain R4-SMS; 1.87 log2 enrichment (interaction score) in the assay with PUM1 PUF domain R3-RPR; 7.48 log2 enrichment (interaction score) with PUM1 PUF domain R6-HWR; 5.56 log2 enrichment (interaction score) in the assay with PUM1 PUF domain R8-KWK.
As to “GGCUAGAACUAGUGGAUCCCCCGGCGCCCGGCGGCUCGAGCCCGGGUAAGUGUAUAUAGUCUGCAUGCCGCCGGGCGCCAUGCCUGCAGGUCGACUCUAGAAAACAUG”, the binding signal was 6.81 log2 enrichment (interaction score) in the assay with PUM1 PUF domain R4-EHD, 1.55 log2 enrichment (interaction score) with PUM1 PUF domain R4-SMS and 4.97 log2 enrichment (interaction score) with PUM1 PUF domain R4-TPQ.
